Measured values published in PubChem BioAssay AID1259389 (Center for Chemical Genomics, University of Michigan, 2018).
The campaign covered roughly 100,000 compounds. About 620 (0.62%) were called active. Only a selection was taken, and actives are over-represented in it overall. Values without a mark were called inactive. The calls were made as follows: active = z-score of 3 or more in at least 2 runs; inactive = the rest.

Assay: TAR RNA-Tat peptide displacers, HIV-1, primary screen, biochemical, FRET, FAM/TAMRA-labeled Tat (AID 1259389)
Details: HIV-1 TAR RNA, Tat peptide displacement FRET; active compounds read high

Compared with `CNC(=O)c1c(NC(=O)CCSc2ccccc2)sc2c1CCC2`, `O=C(Cn1c(=O)sc2ccccc21)NCCC1=CCCCC1` is higher in z-score: 0.4 for the first, 0.76 for the second.

Going from `COC(=O)c1cc2n(n1)CC(C)(C(=O)NC1CCC(C)CC1)N(CCc1cccs1)C2=O` (centres undefined) to `O=C(OCc1cc(=O)n2nc(C3CCCCC3)sc2n1)c1ccccc1`, the z-score falls from 0.65 to 0.63.

First: CSc1cccc(NC(=O)CSc2nnc(C)n3c2cc2oc(C)cc23)c1
Second: Cc1nnc(NC(=O)CN2C(=O)c3cccnc3Sc3ccccc32)s1
The z-score of the first is lower: 0.7 for the first, 1.32 for the second.

Going from `O=C(Nc1nccs1)c1cc(-c2ccc(Cl)cc2)on1` to `Cn1cc(NC(=O)Nc2cccc(Cl)c2)c2ccccc2c1=O`, the z-score falls from 15.3 to -0.05.

Going from `Cc1cc2c(cc3c(=O)n(CC(=O)NC4CCCC(C)C4C)ncn32)s1` (centres undefined) to `CN1CCN(C(=O)Cn2ncn3cccc3c2=O)CC1`, the z-score rises from -0.21 to 1.42.

Going from `CCCCn1c(C)c(C)c2c1ncn1nc(Cc3ccc(OC)cc3)nc21` to `CCOc1ccc2nc(Nc3nc(C)c(CC)c(=O)[nH]3)nc(C)c2c1`, the z-score rises from 0.12 to 2.61.

Going from `CC1CCCCN1CCCNC(=O)c1noc2c1CCc1sccc1-2` (centres undefined) to `CN1CCN(c2cc(NCCCC(=O)O)c3c4c(onc24)-c2ccccc2C3=O)CC1`, the z-score rises from 1.13 to 1.94.

First: CN1C(=O)C[C@H](C(=O)O)C1c1cccnc1 (some centres undefined)
Second: COc1ccc(N2C(=O)C3CCCN3C2c2cccc(OC)c2)cc1 (centres undefined)
The z-score of the first is higher: 1.8 for the first, -0.15 for the second.

First: Cc1ccc2nc(Nc3ncc4c(n3)CC(C)(C)CC4=O)nc(C)c2c1
Second: COc1cc(C)c(S(=O)(=O)N2CCc3cc4cc(C)ccc4nc32)cc1C
The z-score of the first is higher: 1.31 for the first, -1.52 for the second.

First: Cc1ccc(C2CC(c3cccc(C)c3)n3nc(N)nc3N2)cc1 (centres undefined)
Second: COc1ccc(C2CC(=O)C3=C(C2)Nc2ccccc2NC3c2cccc(Cl)c2)cc1 (centres undefined)
The z-score of the first is higher: 0.73 for the first, -1.58 for the second.

Compared with `COc1cccc(C2Nc3cccc4cccc(c34)N2)c1OC`, `COc1ccc(-c2nc3ccccc3[nH]2)cc1OC` is lower in z-score: 3.46 for the first, 2.05 for the second.

First: CCC(C)NC(=O)c1ccc(CN2C(=O)C(C)=C(c3ccc(C)cc3)S2(=O)=O)cc1 (centres undefined)
Second: Cc1cccc(NS(=O)(=O)c2ccc(-c3ccc(=O)[nH]n3)o2)c1C
The z-score of the first is higher: 1.92 for the first, 0.96 for the second.

First: Cc1nc2nc(Cc3ccccc3)[nH]n2c(=O)c1C
Second: Cc1cc2nc(COC(=O)c3ccccc3Cl)cc(=O)n2o1
The z-score of the first is higher: 2.84 for the first, 0.42 for the second.

First: Oc1ccc2ncccc2c1C(Nc1ccccn1)c1cccc(Br)c1 (centres undefined)
Second: O=C1c2ccccc2C(Nc2ccc(F)cc2F)N1c1ccccn1 (centres undefined)
The z-score of the first is higher: 10.7 for the first, 2.34 for the second.

Compared with `COc1cc(C2OC(c3ccc(Br)cc3)=NN2C(C)=O)ccc1OC(C)=O` (centres undefined), `COc1ccc(Cl)cc1N1CC(O)=C(c2nc3ccccc3n2C)C1=N` is lower in z-score: 1.63 for the first, 0.34 for the second.

Going from `Cc1c(C(=O)N2CCC(C)CC2)c(S(=O)(=O)N2CCN(C3CCCCC3)CC2)c(C)n1C` to `CCOC(=O)N1CCN(c2cc(NCCO)c3c4c(onc24)-c2ccccc2C3=O)CC1`, the z-score rises from 1.14 to 2.61.

Compared with `CCOc1ccc(/C=C/c2nc(C#N)c(N3CCNCC3)o2)cc1`, `CCSc1ncc(CO)n1Cc1ccc(F)cc1` is higher in z-score: 0.65 for the first, 0.78 for the second.

First: Cc1ccn2c(=O)c(C(=O)NCCCOC(C)C)c(O)nc2c1
Second: Cc1nc(S(=O)(=O)Nc2ccc(C(C)C)cc2)cn1C
The z-score of the first is lower: 0.76 for the first, 1.64 for the second.

First: C=CCOC(=O)C1=C(C)NC2=C(C(=O)CC(C)(C)C2)C1c1cc2c(cc1Cl)OCO2 (centres undefined)
Second: C[C@@H]1O[C@@H](O[C@H]2[C@@H](Oc3cc(O)c4c(c3)O[C@H](c3ccc(O)cc3)CC4=O)O[C@H](CO)[C@@H](O)[C@@H]2O)[C@H](O)[C@H](O)[C@H]1O
The z-score of the first is lower: 0.26 for the first, 2.09 for the second.

Going from `O=C(c1cc(-c2ccccc2)n[nH]1)N1CCn2c1nc1ccccc12` to `CCCC1CNc2cc(C)ccc2O1` (centres undefined), the z-score rises from 0.42 to 2.06.

With `COc1ccc(-c2cc(=O)c3c(O)cc(O[C@@H]4O[C@H](CO[C@@H]5O[C@@H](C)[C@H](O)[C@@H](O)[C@H]5O)[C@@H](O)[C@H](O)[C@H]4O)cc3o2)cc1O` the z-score was 4.29.

With `CC1CCCC(NC(=O)C(C)n2ncn3cccc3c2=O)C1C` (centres undefined) the z-score was 11 (active).
With `CCOc1ccc2nc(Nc3ncc4c(n3)CC(c3ccco3)CC4=O)nc(C)c2c1` (centres undefined) the z-score was 13.8 (active).
For `Brc1ccccc1C1Nc2cccc3cccc(c23)N1`, the z-score was 5.65 (active).
With `COc1cccc(C2Nc3cccc4cccc(c34)N2)c1` the z-score was 21.3 (active).
With `Cc1ccc(C2Nc3cccc4cccc(c34)N2)cc1` the z-score was 6.71 (active).
With `Oc1ccc(C2Nc3cccc4cccc(c34)N2)cc1` the z-score was 4.86 (active).
In the case of `C[C@@H]1O[C@@H](OC[C@H]2O[C@@H](Oc3cc(O)c4c(c3)O[C@H](c3ccc(O)c(O)c3)CC4=O)[C@H](O)[C@@H](O)[C@@H]2O)[C@H](O)[C@H](O)[C@H]1O`, the z-score is reported as 3.52 (active).
For `CN(C)CCCNc1cc(N2CCN(c3ccccc3F)CC2)c2noc3c2c1C(=O)c1ccccc1-3`, the z-score was 5.01 (active).
